The nature of assay [1]: Tanguay_ZF_120hpf_AXIS_legacy: (Legacy) Oregon State University Tanguay Lab 120 Hour Post-fertilization zebrafish Assay for Body Axis Malformation (AID 2283635).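 On AC50: potency for an increased fraction of larvae scored with body axis malformation.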 The method, boiled down:
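Dechorionated wild-type Tropical 5D zebrafish embryos, one per well, statically exposed from 6 hpf to 120 hpf at 28C in 0.64% DMSO final. Body axis malformation scored present/absent by brightfield microscopy at 120 hpf; dead embryos excluded.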

Assay [2] in a line: Tanguay_ZF_120hpf_EYE_legacy: (Legacy) Oregon State University Tanguay Lab 120 Hour Post-fertilization zebrafish Assay for Eye Malformation (AID 2283636).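 Further: binary presence or absence of eye malformation scored by brightfield in 120 hpf larvae.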 The method, boiled down:
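Dechorionated wild-type Tropical 5D zebrafish embryos were exposed statically from 6 hpf, one per well, to 120 hpf at 28C in sealed, foil-covered plates with 0.64% DMSO. Eye malformation was scored present/absent by brightfield microscopy against DMSO controls.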

A short description of assay [3]: Tanguay_ZF_120hpf_SNOU_legacy: (Legacy) Oregon State University Tanguay Lab 120 Hour Post-fertilization zebrafish Assay for Snout Malformation (AID 2283637). The method, boiled down: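 Tropical 5D wild-type zebrafish embryos, dechorionated with pronase at 4 hpf, were exposed singly from 6 hpf to 120 hpf statically at 28C in 0.64% DMSO. Snout malformation was scored present/absent by brightfield microscopy, fitted against DMSO.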

A short description of assay [4]: Tanguay_ZF_120hpf_JAW_legacy: (Legacy) Oregon State University Tanguay Lab 120 Hour Post-fertilization zebrafish Assay for Jaw Malformation (AID 2283638).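 On AC50: active means more embryos with jaw malformation than DMSO controls.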 In short, it runs like this:
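Dechorionated Tropical 5D wild-type zebrafish embryos, one per well, exposed statically from 6 hpf to 120 hpf at 28C in 0.64% DMSO. Jaw malformation was scored by brightfield microscopy as present or absent. It was not scored in dead embryos.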

A short description of assay [5]: Tanguay_ZF_120hpf_OTIC_legacy: (Legacy) Oregon State University Tanguay Lab 120 Hour Post-fertilization zebrafish Assay for Otic Vesicle Malformation (AID 2283639). In short, it runs like this:
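Embryos from 5D wild-type adults exposed in plates; DMSO 0.64% v/v final. Sealed, light-protected, 28C, static to 120 hpf. Otic vesicle malformation recorded as binary endpoint; gain-of-signal fitted vs DMSO.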

The nature of assay [6]: Tanguay_ZF_120hpf_PE_legacy: (Legacy) Oregon State University Tanguay Lab 120 Hour Post-fertilization zebrafish Assay for Pericardial Edema (AID 2283640).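 On AC50: potency for increased incidence of pericardial edema versus DMSO baseline.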 In short, it runs like this: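 Tropical 5D wild-type zebrafish embryos were statically exposed until 120 hpf at 28C, with 0.64% DMSO final. Pericardial edema was scored by brightfield as present or absent; endpoints were not scored in dead embryos.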

Assay [7] in a line: Tanguay_ZF_120hpf_BRAI_legacy: (Legacy) Oregon State University Tanguay Lab 120 Hour Post-fertilization zebrafish Assay for Brain Malformation (AID 2283641). In short, it runs like this: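 Tropical 5D wild-type zebrafish embryos exposed statically until 120 hpf at 28C, 0.64% DMSO final, sealed and dark. Brain malformation scored present/absent by brightfield at 120 hpf; dead embryos excluded. Trimethyltin chloride 5uM positive control.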

Assay [8] can be described thus: Tanguay_ZF_120hpf_SOMI_legacy: (Legacy) Oregon State University Tanguay Lab 120 Hour Post-fertilization zebrafish Assay for Somite Malformation (AID 2283647). The method, boiled down:
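Dechorionated Tropical 5D wild-type zebrafish embryos, one per well from 6 hpf, statically exposed at 28C to 120 hpf in 0.64% DMSO; somite malformation scored present/absent by brightfield; trimethyltin 5 uM positive control; dead embryos not scored.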

Assay [9] in a line: Tanguay_ZF_120hpf_PFIN_legacy: (Legacy) Oregon State University Tanguay Lab 120 Hour Post-fertilization zebrafish Assay for Pectoral Fin Malformation (AID 2283648).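 Further: each larva judged yes or no for fin defect by brightfield with dead larvae skipped.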 The method, boiled down:
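Tropical 5D wild-type embryos, dechorionated with pronase at 4 hpf, were placed singly in wells at 6 hpf and statically exposed until 120 hpf at 28C, sealed and dark, with 0.64% (vol/vol) final DMSO; pectoral fin malformation scored present/absent.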

The nature of assay [10]: Tanguay_ZF_120hpf_YSE_legacy: (Legacy) Oregon State University Tanguay Lab 120 Hour Post-fertilization zebrafish Assay for Yolk Sac Edema (AID 2283634).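 On AC50: actives raise the incidence of yolk sac edema above the DMSO baseline.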 The method, boiled down:
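Dechorionated Tropical 5D wild-type zebrafish embryos were exposed statically, one per well, from 6 to 120 hpf at 28C in 0.64% DMSO. Yolk sac edema was scored present/absent by brightfield at 120 hpf, and dead embryos were excluded.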

The structures appear in SMILES notation. Results filed as inconclusive are left out. Some compounds were tested as several samples or in several runs, with calls that do not always agree. Calls of active or inactive are those of the source. How the source made its calls: active means hit-call score of the fitted dose curve at least 0.9, where 1 is the maximum; inconclusive means response in the unintended direction; inactive means score below 0.9.

As to `CCC(=O)C(CC(C)N(C)C)(c1ccccc1)c1ccccc1` (stereo not given), the AC50 (as a rule, the concentration giving half of the maximal activity seen) in assay [1] is 31.3 µM (active); in assay [3] it was 29.1 µM (active); in assay [4] it was 34.4 µM (active); in assay [6] it was 7.24 µM (active). Besides, the result in assay [2], in assay [5], in [7], in [8] and in assay [9] was inactive.

As to `O=C1C2(Cl)C3(Cl)C4(Cl)C(Cl)(Cl)C5(Cl)C3(Cl)C1(Cl)C5(Cl)C24Cl` (stereo not given), the AC50 in [10] is 72.1 µM (active); in [1] it was 6.6 µM (active); in [2], 79.7 µM (active); in assay [3], 9.66 µM (active); in assay [4] it was 8.93 µM (active); in [6], 38.8 µM (active). Also, the molecule was classed as inactive in assay [5], in [7], in [8] and in assay [9].

`C[C@]12CCC(=O)C[C@@H]1CC[C@@H]1[C@@H]2CC[C@]2(C)[C@@H](O)CC[C@@H]12`: the molecule was called inactive in [10], in assay [1], in assay [2], in assay [3], in assay [4] and in assay [5]. The molecule was classed as inactive in [6], in [7], in assay [8] and in assay [9].

As to `CN(C)N=O`, the molecule was classed as inactive in assay [10], in assay [2], in assay [3], in [4], in assay [5] and in assay [6]. Besides, the result in assay [7] and in [8] was inactive.

With `NC(=O)O`, the molecule was called inactive in assay [10], in [2], in assay [3], in assay [4], in assay [6] and in assay [7]. For the same molecule, in assay [8], the molecule was called inactive.

As to `Cn1sc(Cl)cc1=O`, the molecule was classed as inactive in assay [2], in [4], in [5], in assay [6], in assay [7] and in [9].

Regarding `CCCCCCCCc1ccc(O)cc1`, the result in assay [10], in assay [1], in [2], in assay [3], in assay [4] and in [5] was inactive. Further, the molecule was classed as inactive in assay [6], in assay [7], in assay [8] and in [9].

Consider `CC(=O)[O][Hg][c]1ccccc1`, for which the outcome in assay [10], in assay [1], in [2], in assay [3], in assay [4] and in assay [5] was inactive. The molecule was called inactive in assay [6], in assay [7], in assay [8] and in assay [9].

On to `CC12CC1(C)C(=O)N(c1cc(Cl)cc(Cl)c1)C2=O` (stereo not given), for which the molecule was called inactive in assay [10], in assay [1], in assay [2], in [3], in assay [4] and in assay [5]. Besides, the result in assay [6], in assay [7] and in assay [8] was inactive.

On to `O=c1[nH]c(=O)[nH]c(=O)[nH]1`, for which the outcome in [10], in assay [1], in [2], in [3], in assay [4] and in [5] was inactive. The result in assay [6], in [7], in assay [8] and in [9] was inactive.

For the molecule `C[C@@H]1C[C@@H]([C@H](O)CC2CC(=O)NC(=O)C2)C(=O)[C@@H](C)C1`, the molecule was called inactive in assay [10], in [1], in assay [2], in [4], in assay [5] and in [6]. For the same molecule, the molecule was called inactive in [7] and in assay [8].

For the molecule `ClC1(Cl)C2(Cl)C3(Cl)C4(Cl)C(Cl)(Cl)C5(Cl)C3(Cl)C1(Cl)C5(Cl)C24Cl` (stereo not given), the molecule was called inactive in assay [10], in assay [1], in assay [2], in [3], in [4] and in assay [5]. The molecule was classed as inactive in assay [6], in assay [7], in [8] and in assay [9].

For `O=C(O)C(F)(F)C(F)(F)C(F)(F)C(F)(F)C(F)(F)C(F)(F)F`, the molecule was called inactive in assay [10], in [1], in assay [2], in [4], in assay [5] and in [6]. Further, the outcome in [7] and in assay [9] was inactive.

`CCOP(=S)(OCC)Oc1nc(Cl)c(Cl)cc1Cl`: the molecule was called inactive in [10], in [1], in assay [2], in assay [3], in assay [4] and in [5]. Also, the result in assay [6], in [7] and in assay [8] was inactive.

In the case of `O=[N+]([O-])c1ccc(O)c([N+](=O)[O-])c1`, the result in assay [10], in assay [2], in [3], in [4], in assay [5] and in assay [6] was inactive. Besides, the outcome in [7] and in [9] was inactive.

On to `CC(C)(c1ccccc1)c1ccc(O)c(C(C)(C)c2ccccc2)c1`, for which the call in assay [10], in assay [2], in [3], in assay [4], in assay [5] and in [6] was inactive. Besides, the call in assay [7] and in [9] was inactive.

`COc1cc(-c2ccc(N)c(OC)c2)ccc1N`: the concentration at half-maximal activity (AC50) in assay [10] is 32.8 µM (active); in assay [2] it was 57 µM (active); in [3], 12 µM (active); in assay [4], 47 µM (active); in assay [6], 12.5 µM (active); in assay [7], 77.2 µM (active). Further, in [9], the AC50 was 87.5 µM (active). For the same molecule, the molecule was classed as inactive in [10], in assay [1], in assay [2], in [3], in [4] and in [5]. In addition, the molecule was called inactive in [6], in assay [7], in assay [8] and in assay [9].

With `C=CC(=O)OCCCCCC(C)C`, the molecule was classed as inactive in assay [10], in [1], in [2], in assay [3], in [4] and in assay [5]. Besides, the outcome in [6], in [7], in assay [8] and in assay [9] was inactive.

As for `Oc1cccc2cccnc12`, the outcome in assay [10], in assay [1], in assay [3], in [4], in [5] and in [6] was inactive. Besides, the result in assay [7], in assay [8] and in assay [9] was inactive.

For `O=C(Nc1ccc2[nH]ccc2c1)c1cc2cc(F)ccc2n1Cc1cccc(F)c1`, the molecule was called inactive in assay [10], in assay [1], in assay [2], in [3], in [4] and in assay [5]. The outcome in assay [6], in [7], in [8] and in assay [9] was inactive.

For `O=C(O)C(F)(F)C(F)(F)C(F)(F)C(F)(F)C(F)(F)C(F)(F)C(F)(F)C(F)(F)C(F)(F)C(F)(F)F`, the call in [10], in [2], in [3], in assay [4], in assay [5] and in assay [6] was inactive. The outcome in assay [7], in assay [8] and in [9] was inactive.

Take `C=C(C)C(=O)[O][Sn]([CH2]CCC)([CH2]CCC)[CH2]CCC`: the outcome in assay [10], in assay [1], in assay [2], in assay [3], in [4] and in assay [5] was inactive. Moreover, the result in assay [6], in [7], in assay [8] and in assay [9] was inactive.

As to `ClCC(Cl)CCl`, the molecule was called inactive in [1], in assay [3], in assay [4], in [5], in assay [6] and in assay [7]. The call in assay [8] was inactive.

As for `CC(C)(C)CC(C)(C)c1ccc(O)cc1`, the call in [10], in assay [1], in assay [2], in assay [5], in [6] and in assay [8] was inactive. Further, in assay [9], the call was inactive.

On to `CC(C)(C)c1cc(O)ccc1O`, for which the result in assay [10], in [1], in [2], in assay [3], in assay [4] and in assay [5] was inactive. The molecule was classed as inactive in [6], in assay [7], in assay [8] and in [9].

`O=C(O)C(Cl)(Cl)Cl`: the result in assay [10], in assay [1], in assay [2], in assay [3], in [4] and in [5] was inactive. Further, the outcome in [6], in assay [7], in assay [8] and in assay [9] was inactive.

Take `CCOP(=S)(OCC)SCSP(=S)(OCC)OCC`: the call in assay [10], in assay [1], in assay [2], in assay [3], in assay [4] and in assay [5] was inactive. The outcome in assay [6], in assay [7], in assay [8] and in assay [9] was inactive.

Take `Cc1ccccc1N`: the molecule was classed as inactive in assay [10], in assay [2], in assay [3], in assay [4], in assay [6] and in assay [7]. The result in [8] and in [9] was inactive.

Turning to `CCN1CCC2(CC1)COc1cc3c(cc12)N(C(=O)c1ccc(-c2ccc(-c4nnc(C)o4)cc2C)cc1)CC3`, the call in assay [10], in assay [1], in [2], in assay [3], in [4] and in assay [5] was inactive. For the same molecule, the outcome in [6], in assay [7], in assay [8] and in [9] was inactive.

As to `CCC(C)(C)c1ccc(O)c(C(C)(C)CC)c1`, the molecule was called inactive in assay [10], in assay [1], in [2], in assay [3], in assay [4] and in assay [5]. Also, the call in [6], in assay [7] and in [8] was inactive.

As for `CC(C)(OO)c1ccccc1`, the result in assay [10], in assay [1], in assay [2], in assay [3], in assay [4] and in assay [5] was inactive. Also, the call in assay [6], in assay [8] and in assay [9] was inactive.

The values above are taken from PubChem BioAssay (EPA / NIEHS).
